# Measured values reported in the supplement of paper PMC8728848.
# This is one part of a sample in which the strongest signals are shown more often than they occur.
# B1: a L Fucosidase (Streptosporangium roseum), D2B1P1_STRRD (protein)
# chain: MRRKLLLVPAVGLLVIGSIFATQPVASADTPPVYEPTVESLNSHPVPQWFNDDKFGIFIHWGAYSVPAWGPRGSYAEWYGNYMNAGGSATNAHHKATYGQDFNYDAFLQQWKAEKFDPADWVKLFKDAGAKYFVLTSKHHEGMALWDSKSSGRDSVDLGPGRDLAKELFDAARKDEAKLKAGFYYSLYEWYNPAYTGRPATNPYTGAEIPYTGAPGGGDYVKDYMLPQMRELIDGYDPDIIWCDGQWEKPASYWNTAGVIADYYNKALNSGKEVAVANRCKIQSGNLDSPELDFQTPEYTVKPDIDPVKWESSRGIAHSYGYNQNEPEEDHLTSDQLVDSLVDIVSKNGNLLLDIGPKADGTIPEIQRQRLLDIGAWLKANGEAIYGTTYWNRAEEKGGPDDVRYTAKDATLYATALKWPGEQLTLGADLPVDHSTRITMLGSGARLSWSRDEQGRVVVNTPQEAGKHAYVFKIETPGVRSLLRTSSSLAKEIAPGRTISGELTVTNPGKRHTPATKLSLTVPQGWTATLGAPRVRPLGPGESVKVPISVSAPEGVAPAPYTLGLYQRTGRMGTTTALPLTVNRPNLSLGKPATQKSTGYDAPASRAVDGNTGGDWSAGSTTHTAEPEKQAWWQVDLGASARLDSVDVWNRLDCCADRLKDFWVMASDQPFTTDDLDQARTAPGVTAVHVGEQAGSPSKVKLPEGTRGRYVRIQLASPSNPLSLAEVQVRGSMARPNLSLGKPATQKSTGYDAPASRAVDGNTGGDWSAGSTTHTAEPEKQAWWQVDLGASARLDSVDVWNRLDCCADRLKDFWVMASDQPFTTDDLDQARTAPGVTAVHVGEQAGSPSKVKLPEGTRGRYVRIQLASPSNPLSLAEVQVRLEHHHHHHS
# How the values were obtained:
# Assay in all cases: glycan array binding signal (z-score within array); higher = stronger binding
# Settings in all cases: glycan notation: IUPAC condensed, linker removed
# [1] = biological target: Fuc(a1-2)Gal
# In short: (§1)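 The binding signal is a Z-score computed within each array and averaged over linkers. Arrays of the same protein sequence at different concentrations or buffers were also averaged together. Data originate from 3228 arrays in the Consortium for Functional Glycomics database, kept only where the protein sequence was available.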
# [2] = biological target: Fuc(a1-2)Gal(b1-3)GlcNAc(b1-2)Man(a1-3)[Fuc(a1-2)Gal(b1-3)GlcNAc(b1-2)Man(a1-6)]Man(b1-4)GlcNAc(b1-4)GlcNAc
# In short: as §1
# [3] = biological target: Fuc(a1-2)Gal(b1-3)GlcNAc(b1-3)[Neu5Ac(a2-6)Gal(b1-4)GlcNAc(b1-6)]Gal(b1-4)Glc
# In short: as §1
# [4] = biological target: Fuc(a1-2)Gal(b1-4)Fuc(a1-3)]GlcNAc(b1-2)Man(a1-3)[Fuc(a1-2)Gal(b1-4)[Fuc(a1-3)]GlcNAc(b1-2)Man(a1-6)]Man(b1-4)GlcNAc(b1-4)GlcNAc
# In short: as §1
# [5] = biological target: Fuc(a1-2)Gal(b1-4)GlcNAc(b1-3)Gal(b1-4)GlcNAc(b1-2)Man(a1-3)[Fuc(a1-2)Gal(b1-4)GlcNAc(b1-3)Gal(b1-4)GlcNAc(b1-2)Man(a1-6)]Man(b1-4)GlcNAc(b1-4)GlcNAc
# In short: as §1
# [6] = biological target: Fuc(a1-2)Gal(b1-4)GlcNAc(b1-3)Gal(b1-4)GlcNAc(b1-3)Gal(b1-4)GlcNAc
# In short: as §1
# [7] = biological target: Fuc(a1-2)Gal(b1-4)GlcNAc(b1-6)GalNAc
# In short: as §1
# [8] = biological target: Fuc(a1-2)Gal(b1-4)[Fuc(a1-3)]GlcNAc
# In short: as §1
# [9] = biological target: Fuc(a1-2)Gal(b1-4)[Fuc(a1-3)]GlcNAc(b1-2)Man(a1-3)[Fuc(a1-2)Gal(b1-4)[Fuc(a1-3)]GlcNAc(b1-2)Man(a1-6)]Man(b1-4)GlcNAc(b1-4)[Fuc(a1-6)]GlcNAc
# In short: as §1
# [10] = biological target: Fuc(a1-2)Gal(b1-4)[Fuc(a1-3)]GlcNAc(b1-2)[Fuc(a1-2)Gal(b1-4)[Fuc(a1-3)]GlcNAc(b1-4)]Man(a1-3)[Fuc(a1-2)Gal(b1-4)[Fuc(a1-3)]GlcNAc(b1-2)Man(a1-6)]Man(b1-4)GlcNAc(b1-4)GlcNAc
# In short: as §1
# [11] = biological target: Fuc(a1-2)Gal(b1-4)[Fuc(a1-3)]GlcNAc(b1-3)Gal(b1-4)[Fuc(a1-3)]GlcNAc
# In short: as §1
# [12] = biological target: Fuc(a1-2)Gal(b1-4)[Fuc(a1-3)]GlcNAc(b1-3)Gal(b1-4)[Fuc(a1-3)]GlcNAc(b1-3)Gal(b1-4)[Fuc(a1-3)]GlcNAc
# In short: as §1
# [13] = biological target: Fuc(a1-2)[Gal(a1-3)]Gal
# In short: as §1
# [14] = biological target: Fuc(a1-2)[Gal(a1-3)]Gal(b1-3)GalNAc
# In short: as §1
# [15] = biological target: Fuc(a1-2)[Gal(a1-3)]Gal(b1-3)GlcNAc(b1-3)GalNAc
# In short: as §1
# [16] = biological target: Fuc(a1-2)[Gal(a1-4)]Gal(b1-4)GlcNAc
# In short: as §1
# [17] = biological target: Fuc(a1-2)[GalNAc(a1-3)]Gal(b1-3)GalNAc(a1-3)[Fuc(a1-2)]Gal(b1-4)GlcNAc
# In short: as §1
# [18] = biological target: Fuc(a1-2)[GalNAc(a1-3)]Gal(b1-4)GlcNAc(b1-2)Man
# In short: as §1
# [19] = biological target: Fuc(a1-2)[GalNAc(a1-3)]Gal(b1-4)GlcNAc(b1-2)Man(a1-3)[Fuc(a1-2)[GalNAc(a1-3)]Gal(b1-4)GlcNAc(b1-2)Man(a1-6)]Man(b1-4)GlcNAc(b1-4)[Fuc(a1-6)]GlcNAc
# In short: as §1
# [20] = biological target: Fuc(a1-2)[GalNAc(a1-3)]Gal(b1-4)GlcNAc(b1-3)Gal(b1-4)GlcNAc(b1-3)Gal(b1-4)GlcNAc
# In short: as §1
# [21] = biological target: Fuc(a1-2)[GalNAc(b1-3)]Gal
# In short: as §1
# [22] = biological target: Fuc(a1-3)[Gal3S(b1-4)]GlcNAc
# In short: as §1
# [23] = biological target: Gal(a1-3)Gal(b1-4)GlcNAc(b1-6)GalNAc
# In short: as §1
# [24] = biological target: Gal(b1-3)GlcNAc6S
# In short: as §1
# [25] = biological target: Gal(b1-4)GlcNAc(b1-2)Man(a1-3)[Gal(b1-4)GlcNAc(b1-2)Man(a1-6)][Gal(b1-4)GlcNAc(b1-4)]Man(b1-4)GlcNAc(b1-4)[Fuc(a1-6)]GlcNAc
# In short: as §1
# [26] = biological target: Gal(b1-4)GlcNAc(b1-2)[Gal(b1-4)GlcNAc(b1-6)]Man(a1-6)[Gal(b1-4)GlcNAc(b1-2)Man(a1-3)]Man(b1-4)GlcNAc(b1-4)[Fuc(a1-6)]GlcNAc
# In short: as §1
# [27] = biological target: Gal(b1-4)GlcNAc(b1-3)Gal(b1-4)GlcNAc(b1-3)Gal(b1-4)GlcNAc(b1-3)Gal(b1-4)GlcNAc(b1-3)Gal(b1-4)GlcNAc(b1-2)Man(a1-3)[Gal(b1-4)GlcNAc(b1-3)Gal(b1-4)GlcNAc(b1-3)Gal(b1-4)GlcNAc(b1-3)Gal(b1-4)GlcNAc(b1-3)Gal(b1-4)GlcNAc(b1-2)Man(a1-6)]Man(b1-4)GlcNAc(b1-4)GlcNAc
# In short: as §1
binder,measurement,setting,value
B1,glycan array binding signal (z-score),[1],4.93
same,glycan array binding signal (z-score),[2],0.052
same,glycan array binding signal (z-score),[3],-0.56
same,glycan array binding signal (z-score),[4],0.398
same,glycan array binding signal (z-score),[5],9.35
same,glycan array binding signal (z-score),[6],4.15
same,glycan array binding signal (z-score),[7],4.78
same,glycan array binding signal (z-score),[8],3.89
same,glycan array binding signal (z-score),[9],3.58
same,glycan array binding signal (z-score),[10],0.785
same,glycan array binding signal (z-score),[11],9.04
same,glycan array binding signal (z-score),[12],5.04
same,glycan array binding signal (z-score),[13],3.18
same,glycan array binding signal (z-score),[14],-0.442
same,glycan array binding signal (z-score),[15],0.499
same,glycan array binding signal (z-score),[16],4.37
same,glycan array binding signal (z-score),[17],-0.325
same,glycan array binding signal (z-score),[18],1.44
same,glycan array binding signal (z-score),[19],0.363
same,glycan array binding signal (z-score),[20],4.02
same,glycan array binding signal (z-score),[21],-0.567
same,glycan array binding signal (z-score),[22],0.551
same,glycan array binding signal (z-score),[23],0.325
same,glycan array binding signal (z-score),[24],-0.504
same,glycan array binding signal (z-score),[25],1.72
same,glycan array binding signal (z-score),[26],-0.467
same,glycan array binding signal (z-score),[27],-0.491
